An excerpt weighted towards active compounds, which were near 0.65% of everything screened.
NS1 function inh: qHTS Assay for Inhibitors of Influenza NS1 Protein Function; hit rate 0.4% among 270,000; AID 2326, 2010; Potency, µM (titrated, usually from 46.1 µM), for inactives: at the highest dose activity, positive = more growth; further: potency means the concentration at half of the fitted maximal effect; actives are rising curves; nearly all actives have a fitted effect of over 50% in size
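A cell-based growth assay was used: compounds that relieve NS1-induced slow growth of budding yeast raise OD600. Assay medium was yeast nitrogen base with ammonium sulphate and -URA supplement, pH 6.0, with 2% galactose.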
SARS PLP yeast: qHTS of Yeast-based Assay for SARS-CoV PLP; Potency, µM (highest dose often 32.9 µM), inactives show top-dose activity, positive = growth rescue, most hits filed as activators; S. cerevisiae expressing SARS-CoV PLpro, growth rescue; hit rate 0.19% among 330,000; AID 485353, 2010; further: potency means the concentration at half of the fitted maximal effect; 0% is about no effect; nearly all actives have a fitted effect of over 55% in size
AMA1-RON2 inh: qHTS for Inhibitors of AMA1-RON; Towards Development of Antimalarial Drug Lead: Primary Screen; Plasmodium falciparum AMA1 (3D7) - RON2 peptide interaction; AlphaScreen AMA1-biotinylated RON2 peptide binding; Potency, µM (doses to about 58.2 µM), inactives show top-dose activity change, negative = inhibition, actives largely listed as inhibitors; hit rate 0.2% among 360,000; AID 720542, 2013; active means well fitted inhibition curve with a large enough effect; inconclusive means small, poorly fitted or top-dose-only effect; inactive means no such curve, though single readings can be large or run the other way;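 further: potency means the concentration at half of the fitted maximal effect; 0% = vehicle wells and -100% = peptide control; nearly all actives have a fitted effect of over 45% in size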
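AMA1 (3D7) with his tag at 25 nM final met compounds first, then biotinylated RON2 peptide at 25 nM; detection used donor plus acceptor beads, 10 µg/mL apiece, read by AlphaScreen after 30 min at room temperature.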
Flu NS1 inh: Assay for Inhibitors of Influenza NS1 Protein Function: Hit Validation; influenza NS1 function cell assay, 15-point titration; shares compounds with NS1 function inh; activity change, negative = inhibition, % at 32.9 µM; 1,400 tested, under 10 active; AID 492980, 2010; further: 0% is about no effect
Flu PR8 replic: Assay for Inhibitors of Influenza NS1 Protein Function: Influenza virus replication assay in MDCK cells infected with virus A/PR/8/34 | MDCK infected influenza A/PR/8/34, virus titer TCID50; stronger effect = lower value | AID 504647, 2011 | shares compounds with NS1 function inh | virus titer (log TCID50), log10 TCID50 at 5 µM | hit rate 30% among 95; call rule not given here
* hit, by the source's call; ? = inconclusive; / = not tested or not shown; [ ] = another dose, or the depositor's remark. Unless noted, the call rests on the fitted dose curve.

SMILES	NS1 function inh	SARS PLP yeast	AMA1-RON2 inh	Flu NS1 inh	others
C=CCn1c(-c2cccc(Cl)c2)n[nH]c1=S	-41%	?	112%	/
COC(=O)CNC(c1ccccc1)c1cc(Cl)ccc1NC(=O)c1cccc(Cl)c1 (configuration not stated)	-2%	-28%	-9%	/
Cc1ccccc1-c1cc2nc(NCc3ccccc3)n(C)c(=O)c2s1	/	/	0%	/
C=CCN1CC(c2nc3ccccc3n2CCOc2ccccc2)CC1=O (configuration not stated)	?	10%	-22%	-24
COc1ccc2[nH]c3c(c2c1)CCN1C(=O)N([C@@H](C)C(=O)NCc2ccco2)C(=O)[C@]31C	13%	0%	-20%	/
C/C(CCc1oc2ccccc2c1-c1ccc(C)o1)=N/O	-41%	-18%	-20%	/
CN1CCC(N2CCN(C3CN(Cc4cn(Cc5cccc(C(F)(F)F)c5)nn4)S(=O)(=O)C3)CC2)CC1 (configuration not stated)	/	/	1%	/
O=C(c1ccc(C(F)(F)F)cc1)N1CCC(=O)N(C(COCc2ccc(C(F)(F)F)cc2)Cc2ccccc2)CC1 (configuration not stated)	?	-13%	1%	-18
CCc1cc2c3c(c(=O)oc2cc1OCC(=O)OC)CCCC3	-67%	-2%	-4%	/
O=C(COc1ccc(Cl)cc1)NNC(=S)NCc1ccccc1	5.6µM*	16%	108%	?
CCNS(=O)(=O)c1ccc(CCC(=O)NCc2ccccn2)cc1	5%	5%	53%	/
CCCC(=O)NCCc1c2n(c3ccc(OC)cc13)Cc1ccccc1-2	2%	/	/	/
CCc1[nH]c(=S)c(C#N)c(-c2ccccc2)c1C(=O)OC	10µM*	?	56%	9
Cn1cccc1Cc1nnc(SCC(=O)Nc2cccc(F)c2)n1CCc1ccccc1	?	12%	-7%	/
Cc1c(C(=O)N(Cc2ccc(Cl)cc2)C2CCS(=O)(=O)C2)oc2ccccc12 (configuration not stated)	15%	-6%	-2%	/
O=C(N/N=C/c1ccccc1O)C(=O)Nc1ccccn1	/	0%	69%	/
O=C(NN1C(=O)C2C3C=CC(C3)C2C1=O)c1ccccc1 (configuration not stated)	1%	0%	9%	/
O=C(CN1C(=O)/C(=C\C=C\c2ccccc2)SC1=S)Nc1ccc(F)cc1	18µM*	19%	2%	-5
CSc1ccc(CN(C)C(=O)C23CC4CC(CC(Cl)(C4)C2)C3)cc1	-19%	-18%	-14%	/
N#Cc1ccc(NCCc2ccccn2)c([N+](=O)[O-])c1	-2%	0%	-2%	/
Cc1ccc(C(=O)CSc2nnc(CNc3nc(-c4ccccc4)cs3)n2C)cc1	3.2µM*	-2%	3%	-16
CCOC(=O)c1[nH]c2ccc(OC)cc2c1NC(=O)c1nonc1C	-9%	4%	0%	/
CC(C)c1nccn1CCC(=O)O	4%	-7%	-3%	/
Cc1ccc(CNC(=O)c2ccc(S(=O)(=O)N3CCCCC3)cc2)cc1	/	1%	17%	/
C[C@@H]1CN([C@H](C)CO)C(=O)CCCn2cc(nn2)CO[C@H]1CN(C)C(=O)Nc1ccc(C(C)(C)C)cc1	/	/	0%	/
COc1ccc(-n2c(Cc3cccn3C)nnc2SCC(=O)Nc2ccc(Cl)cc2)cc1	10µM*	3%	3%	-4	Flu PR8 replic=8
O=C(NCc1ccc(F)cc1F)[C@@H]1CCCN1C(=O)[C@@H]1CCCN1	/	/	-25%	/
CNNC(=S)Nc1ccc(Cl)cc1	-3%	-2%	15%	/
COc1ccc(C(=O)O)cc1S(=O)(=O)Nc1ccc(N2CCCCC2)cc1	/	2%	-1%	/
COCCCN1C(=O)C(CC(=O)NCc2cccc3ccccc23)CC(C(=O)N(C(C)C)C(C)C)=C1C (configuration not stated)	/	/	13%	/
